From PubChem
Giardia FBPA inh-1 = inhibitors of Giardia lamblia fructose-1,6-bisphosphate aldolase; purified Giardia FBPA; Potency, µM (doses to about 59.6 µM), without a hit: top-dose activity, negative = inhibition, hits mostly inhibitors; 290,000 tested, 0.71% active; further: nearly all actives have a fitted effect of over 55% in size
Target sequence (A8B2U2 whole entry, looked up): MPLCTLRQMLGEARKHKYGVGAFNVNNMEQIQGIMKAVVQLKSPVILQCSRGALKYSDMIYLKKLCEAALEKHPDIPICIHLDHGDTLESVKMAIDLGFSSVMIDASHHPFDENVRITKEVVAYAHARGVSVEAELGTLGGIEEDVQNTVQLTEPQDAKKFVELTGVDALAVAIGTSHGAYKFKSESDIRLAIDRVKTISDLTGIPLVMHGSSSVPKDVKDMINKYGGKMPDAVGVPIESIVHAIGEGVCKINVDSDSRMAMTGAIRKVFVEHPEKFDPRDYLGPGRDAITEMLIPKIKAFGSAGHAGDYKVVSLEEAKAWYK
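40 nM FBPA preincubated 10 min at RT with compound (up to 57.5 uM final), then substrate plus GAPDH/TPI/NAD/arsenate coupling and diaphorase/resazurin added. Fluorescence read after 20 min at RT, 525/598 nm.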
VACV Venus inh = inhibitors of vaccinia virus (Venus reporter) | Vaccinia virus Venus reporter expression, fluorescence | Potency, µM (titrated, usually from 36.5 µM), for inactives: at the highest dose activity change, negative = inhibition, actives largely listed as inhibitors | 330,000 tested, 0.46% active | AID 720580; calls by dose curve; tested in A549 cells; further: nearly all actives have a fitted effect of over 30% in size
FMDV antiviral = antivirals against foot and mouth disease virus; Potency, µM (doses to about 57.9 µM), for the others: top-dose activity change, negative = inhibition, usual class: inhibitors; AID 1159524; 410,000 tested, 1.2% active; FMDV antiviral cell-based qHTS; calls by dose curve; tested in HEK293T cells; further: read-out not given here; nearly all actives have a fitted effect of over 45% in size
Vaccinia mCherry = vaccinia inhibition (mCherry reporter) | Vaccinia virus mCherry reporter infection, fluorescence | Potency, µM (top dose mostly 36.5 µM), inactives show at the highest dose activity change, negative = inhibition, usual class: inhibitors | AID 720579 | 310,000 tested, 0.63% active; calls by dose curve; tested in A549 cells; further: nearly all actives have a fitted effect of over 35% in size
Giardia growth = Giardia lamblia growth inhibition; AID 2785; Potency, µM (titrated, usually from 57.5 µM), inactives show at the highest dose activity change, negative = inhibition, most hits filed as inhibitors; Giardia lamblia trophozoite growth inhibition; 1,500 tested, 5% active; shares compounds with Giardia FBPA inh-1;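 further: trophozoites exposed to compound for 48 h at 37 °C; nearly all actives have a fitted effect of over 70% in size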
Mammal cell tox = counter-screen for Giardia aldolase inhibitors: mammalian cell toxicity; shares compounds with Giardia FBPA inh-1; mammalian cell viability counter-screen, qHTS; Potency, µM (highest dose often 57.5 µM), for the others: at the highest dose viability change, negative = toxicity, hits mostly inhibitors; 1,500 tested, 4% active; AID 2786;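 further: Chinese hamster ovary cells used as mammalian cytotoxicity surrogate; viability measured as cellular ATP by luminescence; compound exposure lasted 48 h before reading; nearly all actives have a fitted effect of over 60% in size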
Giardia FBPA inh-2 = confirmation of Giardia fructose-bisphosphate aldolase inhibitors. shares compounds with Giardia FBPA inh-1. Potency, µM (highest dose often 57.5 µM), inactives show top-dose activity change, negative = inhibition, actives largely listed as inhibitors. 1,500 tested, 5% active. purified Giardia aldolase enzyme activity, qHTS; further: nearly all actives have a fitted effect of over 45% in size
Rabbit FBPA inh = selectivity test for Giardia aldolase inhibitors: rabbit aldolase. shares compounds with Giardia FBPA inh-1. Rabbit muscle FBPA enzyme inhibition, selectivity counter-screen. Potency, µM (top dose mostly 57.5 µM), inactives show top-dose activity, negative = inhibition, hits mostly inhibitors. 1,500 tested, 4% active; further: nearly all actives have a fitted effect of over 60% in size
GAPDH coupling = counter-screen for Giardia aldolase inhibitors: GAPDH coupling enzyme | shares compounds with Giardia FBPA inh-1 | GAPDH coupling enzyme counterscreen, biochemical, qHTS | 1,500 tested, 6% active | AID 2795 | Potency, µM (doses to about 57.5 µM), inactives show at the top dose activity change, negative = inhibition, most hits filed as inhibitors; further: nearly all actives have a fitted effect of over 55% in size
* marks the source's active call; other numbers are inactive results; i = inactive; u = inconclusive; x = no result given; [ ] = dose if it differs, or a comment. The list is not random: actives were taken first. Their share in the collection is about 2.2%. Unless noted, the call rests on the fitted dose curve; in most records, active means well fitted curve in the direction sought with a large enough effect; inconclusive means small, poorly fitted or top-dose-only effect, or another doubt; inactive means no such curve, though single readings can be large; an effect the other way counts as inactive or inconclusive. On the % scale 0 is the no-effect control and ±100 the full control effect; potency means the concentration at half of the fitted maximal effect.

SMILES	Giardia FBPA inh-1	VACV Venus inh	FMDV antiviral	Vaccinia mCherry	Giardia growth	Mammal cell tox	Giardia FBPA inh-2	Rabbit FBPA inh	GAPDH coupling
COc1cc(=O)n2c(c1C(=O)N(C)Cc1nccs1)CCN(Cc1cccc(F)c1F)CC2	x	0%	-1%	-5%	x	x	x	x	x
c1ccc(Cn2nnnc2C(c2ccccc2)N2CCN(Cc3ccncc3)CC2)cc1 (configuration not stated)	x	-14%	x	-6%	x	x	x	x	x
O=C(Nc1nnc(C2=COCCO2)o1)c1ccc(S(=O)(=O)N2CCCC2)cc1	3.5µM*	-6%	-14%	-3%	25%[38.3 µM]	-4%	-6%	-3%	2%
C[C@H]1CN([C@@H](C)CO)C(=O)Cc2cc(NS(C)(=O)=O)ccc2O[C@@H]1CN(C)Cc1ccc(Cl)c(Cl)c1	x	-28%	0%	-12%	x	x	x	x	x
CC1(C)Cc2sc3c(=O)[nH]c(=S)[nH]c3c2CO1	10µM*	x	1%	x	-5%[38.3 µM]	5%	-7%	12%	4%
COCC1CCCN(Cc2ccc3c(c2)CN(C(=O)c2ccc(OC)nc2OC)CCO3)C1 (configuration not stated)	x	6%	2%	-7%	x	x	x	x	x
C/C=C(\NNC(C)=O)c1ccc(O)cc1	x	-15%	x	-17%	x	x	x	x	x
CCN(CC)C1CCN(C(=O)c2cnn(-c3ncc4c(n3)-c3ccccc3CCC4)c2COC)C1 (configuration not stated)	x	-1%	-1%	-7%	x	x	x	x	x
O=C(Nc1nnc(-c2ccncc2)o1)c1ccccc1	16µM*	1%	62%	-4%	8.9µM*	2%	3%	-3%	-4%
c1cc2c(cc1-c1csc(NNC3=NCCCCC3)n1)OCCO2	14µM*	-2%	u	0%	-9%[10.4 µM]	-23%	4%	4%	23%
CC[N+](C)(C)c1ccc(/C=C/c2ccc3ccccc3n2)cc1	x	148%	x	121%	x	x	x	x	x
CCOc1ccc(/C=N/Nc2nc(=O)[nH]nc2C)cc1OC	20µM*	x	38%	x	u	6%	4%	-1%	1%
Cc1ccc(Nc2nc(NCCO)c3ccccc3n2)cc1C	25µM*	u	-18%	-15%	4%[10.4 µM]	u	-2%	4%	-16%
COC(=O)[C@@H]1CCCN1Cc1ccc2c(c1)CN(Cc1nccs1)CCO2	x	-10%	0%	i	x	x	x	x	x
CC(=O)c1cccc(NC(=S)N2CCc3ccccc32)c1	25µM*	x	-19%	x	27%	0%	4%	1%	16%
CCN(CC)c1ccccc1/C=C/[n+]1ccc(CCCCI)c2ccccc21	x	i	x	i	x	x	x	x	x
COc1cccc(CCc2nnc(CCC(=O)N3CCN(Cc4ccccn4)CC3)o2)c1	5.6µM*	-12%	0%	i	-1%[38.3 µM]	-7%	-6%	4%	2%
O=C(O)CNC(=O)CC1S/C(=N/N=C2/NC(=O)CS2)NC1=O (configuration not stated)	18µM*	9%	8%	i	u	14%	-2%	1%	12%
O=C(CSc1ncnc2nc[nH]c12)c1ccc(Cl)cc1	14µM*	-17%	-17%	i	-7%[10.4 µM]	-7%	-1%	-5%	9%
O=S(=O)(c1ccc(C(F)(F)F)cc1)N1CCN(c2nc(-c3ccccc3)nc3ccccc23)CC1	x	-11%	x	-14%	x	x	x	x	x
CCN1CCCC1CNC(=O)c1cnn(-c2nccc(-c3cc4ccccc4o3)n2)c1C1CC1 (configuration not stated)	x	-23%	-11%	-23%	x	x	x	x	x
O=C(N/N=C/c1cc(Br)c(Br)o1)c1ccc2c(c1)OCCO2	13µM*	-13%	5%	-20%	12%	-15%	-8%	-8%	1%
COc1ccc(F)c(CN2CCC3(CCC(CNC(=O)c4cc(C)nn4C)O3)CC2)c1 (configuration not stated)	x	-10%	-24%	-16%	x	x	x	x	x
Nc1nc2c(s1)CCc1c-2cnn1-c1ccccc1	0.4µM*	-22%	0%	u	u	u	13µM*	14µM*	13µM*
